“And” between values parts separate entries of the source, which are not always exact repeats. Equal entries are not always repeated. In all, about 220,000 compounds went through this assay and about 910 (0.41%) were called active.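 The calls were made as follows: active = primary inhibition above the hit cutoff, then over 50% inhibition at one or more dose response concentrations (cut at about 23% in these data, passing the limit was not always enough); inconclusive = conflicting primary data, or primary hits not chosen for dose response; inactive = low primary inhibition, or under 50% at every dose.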 For the sample, actives were picked, then their nearest neighbours and some compounds at random. Potency and affinity values are given separately. A structure can be active in one record and inactive in another.
biological target: Aminopeptidase N (Plasmodium falciparum (isolate 3D7)) (UniProt O96935); assay: P. falciparum M1AAP inhibitors, biochemical, fluorogenic H-Leu-NHMec substrate, 1536-well (AID 1445); settings: recombinant M1AAP, H-Leu-NHMec fluorogenic kinetic assay; at 30 µM; stronger effect = higher value;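 also: plate controls were DMSO full reaction for no effect and no enzyme background for full effect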
Sequence (O96935 whole entry, looked up): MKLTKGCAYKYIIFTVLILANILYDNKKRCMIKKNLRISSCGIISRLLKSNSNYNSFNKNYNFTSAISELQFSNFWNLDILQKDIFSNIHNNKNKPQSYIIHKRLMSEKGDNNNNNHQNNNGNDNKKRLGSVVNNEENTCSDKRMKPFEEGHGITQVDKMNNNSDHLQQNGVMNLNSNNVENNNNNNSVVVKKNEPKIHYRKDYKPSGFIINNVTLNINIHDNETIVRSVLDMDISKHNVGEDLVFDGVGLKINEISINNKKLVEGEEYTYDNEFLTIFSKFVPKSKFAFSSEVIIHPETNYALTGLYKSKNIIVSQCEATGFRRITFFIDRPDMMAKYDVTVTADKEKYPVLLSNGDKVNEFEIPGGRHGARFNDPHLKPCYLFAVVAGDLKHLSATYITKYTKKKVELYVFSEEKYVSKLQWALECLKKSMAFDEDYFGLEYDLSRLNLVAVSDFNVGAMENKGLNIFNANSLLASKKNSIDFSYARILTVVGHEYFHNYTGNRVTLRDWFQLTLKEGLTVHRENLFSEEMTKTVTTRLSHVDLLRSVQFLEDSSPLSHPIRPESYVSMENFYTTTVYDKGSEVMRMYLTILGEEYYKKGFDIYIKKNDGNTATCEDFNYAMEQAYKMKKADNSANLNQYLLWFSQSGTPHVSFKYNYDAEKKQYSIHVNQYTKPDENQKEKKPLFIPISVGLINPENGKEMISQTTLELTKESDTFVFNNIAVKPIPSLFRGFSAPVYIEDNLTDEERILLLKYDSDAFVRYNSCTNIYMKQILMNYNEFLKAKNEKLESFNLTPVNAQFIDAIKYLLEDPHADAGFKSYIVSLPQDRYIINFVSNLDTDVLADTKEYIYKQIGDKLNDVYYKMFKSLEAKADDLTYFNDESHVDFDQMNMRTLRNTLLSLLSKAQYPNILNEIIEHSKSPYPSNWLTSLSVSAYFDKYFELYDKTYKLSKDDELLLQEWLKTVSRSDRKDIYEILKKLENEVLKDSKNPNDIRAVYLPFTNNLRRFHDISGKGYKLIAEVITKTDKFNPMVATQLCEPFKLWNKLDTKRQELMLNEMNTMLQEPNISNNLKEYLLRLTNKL

Structure (SMILES)	inhibition
Cc1ccc(-n2c(O)c(C=Nc3ccc(S(=O)(=O)N(C)C)cc3)c(=O)[nH]c2=O)cc1	13.7% (inactive)
CCOC(=O)c1c(N)n(Cc2ccc(OC)cc2)c2nc3ccccc3nc12	13.6% (inactive)
CCCCn1c(O)c(C(C)=NCc2ccc3c(c2)OCO3)c(=O)[nH]c1=O	-11.8% (inactive)
CCC(=O)N1N=C2C3CCN(CC3)C2C1c1ccccc1 (stereo not given)	0.59% (inactive)
CCC(=NCC1CCCO1)c1c(O)n(-c2ccccc2C)c(=O)[nH]c1=O (stereo not given)	6.89% (inactive)
C=CCNC(=O)c1c(N)n(Cc2ccco2)c2nc3ccccc3nc12	24.2% (active)
CCOC(=O)C(O)(c1cn(C)c2ccccc12)C(F)(F)F (stereo not given)	25.5% (active)
COc1ccc2c(c1)c(C(=O)O)c(C)n2C(C)C	1.69% (inactive)
CC(=NCCN1CCCCC1)c1c(O)n(Cc2ccccc2)c(=O)[nH]c1=O	11.5% (inactive)
O=c1[nH]c(=O)n(Cc2ccco2)c(O)c1C=NC1CC1	2.96% (inactive)
COCCCn1c(N)c(C(=O)OCCOC)c2nc3ccccc3nc21	27.6% (active)
O=C1Nc2ccccc2C1Cc1nc2ccccc2c(=O)n1-c1ccccc1 (stereo not given)	-1.31% (inactive)
CC1CN=C(Nc2ccccc2)S1 (stereo not given)	4.63% (inactive)
CCOC(=O)c1nc2ccccc2c(=O)n1-c1cccc(C)c1	0.05% (inactive)
CCCNC(=O)c1c(N)n(Cc2ccco2)c2nc3ccccc3nc12	19.9% (inactive)
CC(C)OC(=O)c1c(N)n(Cc2ccco2)c2nc3ccccc3nc12	26.7% (active)
O=C(C1CCC(=O)N1Cc1ccccc1Cl)N1CCC2(CC1)OCCO2 (stereo not given)	4.98% (inactive)
COC(=O)C(O)(c1cn(C)c2ccccc12)C(F)(F)F (stereo not given)	-1.11% (inactive)
Cc1cccc(-n2c(-c3cccs3)nc3ccccc3c2=O)c1	4.14% (inactive)
COC(=O)c1c(N)n(Cc2ccc(OC)cc2)c2nc3ccccc3nc12	13.7% (inactive)

Structure (SMILES)	inhibition
CCOC(=O)C(O)(c1ccc(N=c2ccccn2C)cc1)C(F)(F)F (stereo not given)	6.08% (inactive)
CCC(=NCc1ccco1)c1c(O)[nH]c(=O)[nH]c1=O	14.4% (inactive)
COCC(C)OC(=O)c1c(N)n(Cc2ccco2)c2nc3ccccc3nc12 (stereo not given)	17.3% (inactive)
CC1(C)CN=C(Nc2ccccc2C(F)(F)F)S1	2.41% (inactive)
c1ccc2sc(NC3=NCCN3)nc2c1	6.67% (inactive)
Cc1sc2nc(COC(=O)Cc3ccccc3)[nH]c(=O)c2c1C	13.2% (inactive)
Cc1cccc(N2CCc3c2nc2ccccc2c3N)c1	25.6% (active) and 6.14% (inactive)
CC(C)(C)OC(=O)c1c(N)n(Cc2ccco2)c2nc3ccccc3nc12	8.25% (inactive)
CCC(=NCCc1c[nH]c2ccccc12)c1c(O)n(-c2ccc(C)cc2)c(=O)[nH]c1=O	1.85% (inactive)
CC(=NCCN1CCOCC1)c1c(O)n(C2CCCCC2)c(=O)[nH]c1=O	-4.11% (inactive)
CC1(C)CN=C(Nc2nc3ccccc3s2)S1	26.9% (active)
CC(C)CNC(=O)c1c(N)n(Cc2ccco2)c2nc3ccccc3nc12	13% (inactive)
Cc1ccc(S(=O)(=O)N2CCCCC2)cc1NC(=O)CN1CC=C(c2ccccc2)CC1	5.04% (inactive)
CC(=O)c1cccc(NC2=NCC(C)S2)c1 (stereo not given)	24.8% (active)
CCCCn1c(N)c(C(=O)OCCOC)c2nc3ccccc3nc21	17.7% (inactive)
COCCOC(=O)c1c(N)n(Cc2ccccc2)c2nc3ccccc3nc12	25% (active)
c1ccc(C2=NP(N3CCOCC3)(N3CCOCC3)=NC(N3CCOCC3)=N2)cc1	-3.04% (inactive)
CC1CN=C(Nc2ccc(F)c(Cl)c2)S1 (stereo not given)	-0.44% (inactive)
CCCCOCCCn1c(N)c(C(=O)OCCOC)c2nc3ccccc3nc21	19.1% (inactive)
COc1cc2c(C(=O)N3CCN(C)CC3)c(C)n(C)c2cc1Br	0.34% (inactive)
